D1 agonist – Allosteric Agonists of the Human D1 Dopamine Receptor: qHTS. D(1A) dopamine receptor (Homo sapiens), P21728. 360,000 tested, 1% active. activation, % at 2 µM. HEK293 T-REx D1 cells, calcium flux, agonist mode. AID 504660, 2011
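Inducible HEK293 T-REx D1 cells, force-coupled to calcium signalling, were plated at 4000 cells/well with tetracycline and held overnight at 30 C. After no-wash calcium dye loading, compound-evoked calcium rise over 180 s flagged agonists.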
TRHR ag – qHTS for Small Molecule Agonists and Allosteric Enhancers of Human TRH Receptor: Primary Screen for Agonists | Thyrotropin-releasing hormone receptor (Homo sapiens), P34981 | TRHR cells, calcium flux fluo-8, FDSS agonist mode | activation, % at 2 µM | 360,000 tested, 0.18% active | AID 493084, 2011
Target sequence (P34981 whole entry, looked up): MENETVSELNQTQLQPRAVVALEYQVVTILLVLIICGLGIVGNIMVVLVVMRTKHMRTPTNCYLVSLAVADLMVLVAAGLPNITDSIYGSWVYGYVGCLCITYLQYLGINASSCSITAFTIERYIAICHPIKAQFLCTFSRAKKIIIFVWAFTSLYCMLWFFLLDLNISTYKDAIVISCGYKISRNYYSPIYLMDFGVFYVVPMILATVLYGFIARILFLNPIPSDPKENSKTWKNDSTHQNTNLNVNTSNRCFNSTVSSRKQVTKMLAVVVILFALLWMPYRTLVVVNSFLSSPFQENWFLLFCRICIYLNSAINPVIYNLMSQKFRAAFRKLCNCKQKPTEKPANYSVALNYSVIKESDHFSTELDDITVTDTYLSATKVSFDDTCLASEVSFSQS
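Read-out: compound-evoked intracellular calcium rise in TRHR cells, fluo-8 dye, kinetic FDSS fluorescence at 1 s/cycle following a 10-cycle baseline. Cells cultured overnight before dye loading (30 min–1.5 h, RT).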
D1 PAM – Potentiators of Human D1 Dopamine Receptor: qHTS | D(1A) dopamine receptor (Homo sapiens), P21728 | HEK293 TREx D1 cells, calcium flux, dopamine EC20 potentiation | potentiation, % at 10 µM | 360,000 tested, 0.036% active; in the data active = potentiation above about 30%
TRHR enhancer – qHTS for Small Molecule Agonists and Allosteric Enhancers of Human TRH Receptor: Primary Screen for Enhancers; Thyrotropin-releasing hormone receptor (Homo sapiens), P34981; TRHR cells, fluo-8 calcium fluorescence, EC20 TRH enhancement; enhancement, % at 2 µM; 360,000 tested, 0.66% active; AID 493056, 2011; in the data active = enhancement above about 30%
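Enhancer read-out: after compound pinning and an initial kinetic agonist-mode read, an EC20 of TRH (10 nM final) was injected and fluo-8 calcium signal (Ex 480/Em 530) followed at 1 s/cycle for 100 cycles in TRHR-expressing cells.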
D1 antagonist – Antagonist of Human D 1 Dopamine Receptor: qHTS. D(1A) dopamine receptor (Homo sapiens), P21728. AID 504652, 2011. 360,000 tested, 3.2% active. HEK293 TREx D1 cells, calcium flux, dopamine EC80; active compounds read low. activity change, negative = inhibition, % at 10 µM; in the data active = activity change below about -30%
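Allosteric or orthosteric antagonism assessed as attenuation of the calcium response to EC80 dopamine, added 180 s after compound, in induced HEK293 Trex D1 cells loaded with no-wash calcium dye.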
Each line names hits and unclear results; the compound was inactive in the other large screens; ! = not active in a repeat. Only some compounds are listed: those with a hit (about 4.7% of all), similar ones and a draw of the others. Cut-off read from the data, not from the text of the source, unless noted: active = activation above about 30%; inactive = the rest.

COc1ccc(N2CCN(C(=O)c3ccc(NS(=O)(=O)c4cccc(F)c4)cc3)CC2)cc1	none
COc1ccccc1C(CNC(=O)c1oc2ccccc2c1C)N1CCCC1 (stereo not given)	none
COc1ccc(OC)c(CCNC(=O)c2cnn(-c3ccccc3)c2C2CCN(C(=O)OC(C)(C)C)CC2)c1	none
COc1ccc(-c2cc(C(=O)N/N=C(\C)c3cccnc3)c3ccccc3n2)cc1	D1 antagonist -58
CCCCn1nc(C(=O)Nc2cc(C(F)(F)F)ccc2N2CCOCC2)ccc1=O	none
CN(CC(=O)Nc1ccc(N2CCOCC2)cc1)C(=O)c1cccc(Cl)c1Cl	D1 antagonist -36
O=C1CC(c2nc3ccccc3[nH]2)CN1c1ccccc1 (stereo not given)	TRHR enhancer 31
CCCCNC(=O)c1cc2n(n1)CCCN(Cc1ccc(C)cc1)C2=O	none
CCOc1ccc(C2C(C(N)=O)=C(C)Nc3nc(SCc4ccccc4)nn32)cc1 (stereo not given)	none
C=CCn1c(O)c(N=Nc2ccccc2O)c2ccccc21	D1 agonist 40.6
Cc1ccc2[nH]c(=O)c(CN(Cc3ccccc3)C(=S)NCCCN(C)C)cc2c1	TRHR enhancer 34
FC(F)(F)c1cc(CCN2CCNC[C@H]2Cc2cccc3ccccc23)cc(C(F)(F)F)c1	D1 agonist 45
C/C=C/c1ccc(OCCCCN2CC(C)CC(C)C2)c(OC)c1 (stereo not given)	none
COC(=O)c1ccc(CSc2nc3c([nH]c4ccccc43)c(=O)n2-c2cccc(OC)c2)o1	D1 antagonist -62
CCn1cc(S(=O)(=O)c2ccccc2)c(=O)c2cc(F)c(N3CCCC3)cc21	none
COc1ccc(NC(=O)c2c(NCc3cccc(OC)c3)sc3c2CCC3)cc1	none
C#CCNC(=O)/C=C/c1ccc(C)cc1	none
COC(=O)c1cccc(NC(=O)c2nsc3ccccc23)c1	none
CC(Oc1ccccc1)C(=O)Nc1ccc(S(=O)(=O)N2CCCC2)cc1 (stereo not given)	none
CCCCCn1nc(C(=O)N2CCc3ccccc32)c2ccccc2c1=O	D1 antagonist -51
Cc1ccc(Nc2c(-c3ccc(N(C)C)cc3)nc3ccccn23)cc1	D1 antagonist -30
CCS(=O)(=O)N1CCN(C(=O)c2cccc3ccccc23)CC1	none
COc1ccc(C(=O)c2oc3ccccc3c2NC(=O)COc2ccccc2)cc1	none
C/C(N)=C(/C#N)C(=O)COC(=O)c1ccc(C#N)cc1	D1 antagonist -44
CC(C)Cn1cc(C(=O)NCCCN2CCCC2=O)c2c3ccccc3n(C)c2c1=O	D1 antagonist -30.4
COc1cc2ccnc(Cc3cccc(OC)c3OC)c2cc1OC	D1 antagonist -44
COc1cc(OC)c(OC)cc1CN1CCCC(C(=O)c2sccc2C)C1 (stereo not given)	D1 antagonist -37.8
Cc1cc(C(=O)Nc2cccc(F)c2)c2c(C)nn(-c3cccc(Cl)c3C)c2n1	D1 antagonist -39
COCCNC(=O)c1c(NC(=O)c2cc(=O)c3cc(C)cc(C)c3o2)sc2c1CCCC2	none
CC(C)(CNC(=S)NCCc1ccccc1)CNC(=S)NCCc1ccccc1	D1 antagonist -30
CCn1nc(C)cc1C(=O)N1CCCC(C(=O)c2ccc3ccccc3c2)C1 (stereo not given)	none
CCc1ccccc1-n1c(SCC(=O)NC)nnc1-c1ccco1	D1 antagonist -37
Cc1[nH]c(C)c(S(=O)(=O)N2CCN(c3ccc(Cl)cc3)CC2)c1C(=O)N1CCCC1	D1 antagonist -34
Cc1cc(Cl)c(OCCOCCN2CCC(C)CC2)c(Br)c1	D1 agonist 34
COc1ccc(CC(=O)NCc2nnc(SCC(=O)c3ccc(OC)cc3)n2C)cc1	none
O=C(CCn1c(=O)c2sccc2n(Cc2ccccc2F)c1=O)NCc1ccc2c(c1)OCO2	none
O=C(O)c1ccc(/C=N/NC(=O)c2cc3c(ccc4ccccc43)o2)cc1	none
O=[N+]([O-])c1ccc(N2CCCCCC2)c([N+](=O)[O-])c1	D1 antagonist -52.7
CCCCCCCN1C/C=C\C(c2ccc(OC)cc2)N(Cc2ccc(F)cc2)C(=O)[C@H]1Cc1ccccc1 (stereo not given in full)	none
O=C(CN1C(=O)COc2ccc(S(=O)(=O)N3CCOCC3)cc21)N1CCN(c2ccc(Cl)cc2)CC1	none

Bioassay records: PubChem BioAssay, National Center for Advancing Translational Sciences (NCATS)
